# Test results reported in PubChem BioAssay.
# Several values for one entry are separate records, joined by “and”; a condition that tells them apart may be missing. Identical values can stand only once. Results filed as inconclusive are left out. Activity calls are given as the source filed them. Unless noted, no cut-off is given here; in the data, nearly all actives have AC50 up to about 26 µM. Peptide text beside a SMILES is read from it.
# What was measured:
# [1] = EMT-state selective cytotoxicity in co-culture – imaging, PC-3E GFP, TEM4-18 mCherry, primary screen (AID 1345086;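 active = compounds killing one labelled cell type while sparing the other, by normalised counts and ratio limits, not self-fluorescent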;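 for all read-outs here: cells exposed to compound for 72 h before imaging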;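 for red/green cell ratio (normalised): normalised mesenchymal count divided by normalised epithelial count so high means epithelial killing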); conditions: PC-3E GFP / TEM4-18 mCherry co-culture, imaging cell counts, at 1 µM; for red/green cell ratio (normalised): actives lie on both sides, counts scaled to control wells, 1 = unselective
# [2] = viability loss in pontine glioma line – cell-based, SU-DIPG-XVII, MIPE5.0, CellTiter-Glo, qHTS, dose response (AID 1347060); conditions: CellTiter-Glo ATP luminescence;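 for AC50: cells exposed to compound for 48 hours before viability readout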
# [3] = viability loss in pontine glioma line – cell-based, SU-DIPG-XIII, MIPE4.0, CellTiter-Glo, qHTS, dose response (AID 1347061; cut-off not given, nearly all actives have AC50 up to about 37 µM;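 note: cells exposed to compound for 48 hours before readout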); conditions: CellTiter-Glo ATP luminescence
# [4] = viability loss in pontine glioma line – cell-based, JHH-DIPG-1, MIPE4.0, CellTiter-Glo, qHTS, dose response (AID 1347062; cut-off not given, nearly all actives have AC50 up to about 27 µM;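 for AC50: cells exposed to compound for two days before readout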); conditions: JHH-DIPG-1 viability, CellTiter-Glo ATP luminescence
# [5] = viability loss in pontine glioma line – cell-based, SU-DIPG-XIII, MIPE5.0, CellTiter-Glo, qHTS, dose response (AID 1347064; cut-off not given, nearly all actives have AC50 up to about 23 µM;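 for AC50: cells exposed to compound for 48 hours before the viability read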); conditions: CellTiter-Glo ATP luminescence
# [6] = growth inhibition of DIPG cells – cell-based, MIPE4.0 library, CellTiter-Glo luminescence, qHTS (AID 1347066; cut-off not given, nearly all actives have AC50 up to about 30 µM;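 note: cells exposed to compound for 48 hours before readout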); conditions: SU-DIPG-VI viability, CellTiter-Glo ATP luminescence
# [7] = JHH-DIPG-1 glioma cell viability, MIPE5.0 library, CellTiter-Glo luminescence, qHTS (AID 1347067); conditions: JHH-DIPG-1 glioma viability, CellTiter-Glo ATP luminescence;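 note: cells exposed to compound for 48 hours before readout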
# [8] = growth inhibition of DIPG cells – cell-based, MIPE5.0 library, qHTS (AID 1347068; cut-off not given, nearly all actives have IC50 up to about 30 µM;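 for IC50: cells exposed to compound for 48 hours before viability readout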); conditions: SU-DIPG-XXV viability
# [9] = viability loss with induced miR-34 in A549 – imaging, A549 dox-inducible miR-34, nuclei and caspase counts, primary screen (AID 1347080;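 active = compounds whose cell count with miR-34 switched on is under 0.7 times the count with it off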); conditions: A549 miR-34 inducible, Hoechst nuclei count, 48 h
# [10] = MELAS cybrid and Rieske KO viability enhancers – cell-based, MELAS cybrids, Rieske KO mouse fibroblasts, CellTiter-Glo, primary screen (AID 1508586;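 active = mean z-score across replicates of 1.96 or higher in either the MELAS or the Rieske mutant cell line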;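 note: z relative to plate mean and SD of compound and empty wells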); conditions: low glucose
# [11] = viability loss in pontine glioma line – cell-based, SU-DIPG-IV, MIPE4.0, CellTiter-Glo, qHTS, dose response (AID 1347063; cut-off not given, nearly all actives have AC50 up to about 30 µM;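 note: compound exposure lasted 48 hours before the viability readout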); conditions: CellTiter-Glo ATP luminescence
# [12] = viability loss in pontine glioma line – cell-based, SU-DIPG-XXV, MIPE5.0, CellTiter-Glo, qHTS, dose response (AID 1347065); conditions: CellTiter-Glo ATP luminescence;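 note: cells exposed to compound for 48 hours before ATP readout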
# [13] = blockers of cellular phospholipid synthesis – cell-based, LOPAC library, screen 4, primary screen (AID 1347384; call rule not given here); conditions: animal cells, phospholipid biosynthesis inhibition screen; at 10 µM
# [14] = measured here: epithelial PC-3E GFP cell survival
# [15] = measured here: mesenchymal TEM4-18 mCherry cell survival
# [16] = stronger effect = lower value, cell number ratio, induced over uninduced
# [17] = measured here: relative caspase fold change +Dox/-Dox
# [18] = measured here: total cells with miR-34 induction, stronger effect = lower value
# [19] = measured here: total cells without miR-34 induction
# [20] = MELAS cybrid survival, CellTiter-Glo 48 h, stronger effect = higher value
# [21] = Rieske KO mouse fibroblast survival, CellTiter-Glo 72 h
smiles,measurement,setting,value
O=P(O)(O)C(O)(Cc1cccnc1)P(=O)(O)O,red/green cell ratio (normalised),[1],0.63 (inactive)
same,normalised cell number,[1]; [14],1.37
same,normalised cell number,[1]; [15],0.87
same,outcome,[2],inactive
same,outcome,[3],inactive
same,outcome,[4],inactive
same,outcome,[5],inactive
same,outcome,[6],inactive
same,outcome,[7],inactive
same,outcome,[8],inactive
same,fold change,[9]; [16],0.901 (inactive) and 0.801 (inactive)
same,fold change,[9]; [17],4.65 and 1.35
same,cell count,[9]; [18],12400 and 8410
same,cell count,[9]; [19],13700 and 10500
same,z-score,[10]; [20],0.589 (inactive) and -0.187 (inactive)
same,z-score,[10]; [21],0.376 and -0.746
CO[C@@H]1[C@@H](OC(N)=O)[C@@H](O)[C@H](Oc2ccc3c(O)c(NC(=O)c4ccc(O)c(CC=C(C)C)c4)c(=O)oc3c2C)OC1(C)C,red/green cell ratio (normalised),[1],1.14 (inactive)
same,normalised cell number,[1]; [14],1.07
same,normalised cell number,[1]; [15],1.21
same,outcome,[2],inactive
same,outcome,[3],inactive
same,outcome,[4],inactive
same,outcome,[11],inactive
same,outcome,[5],inactive
same,outcome,[12],inactive
same,outcome,[6],inactive
same,outcome,[8],inactive
same,fold change,[9]; [16],0.761 (inactive)
same,fold change,[9]; [17],1.98
same,cell count,[9]; [18],10300
same,cell count,[9]; [19],13600
same,z-score,[10]; [20],0.0759 (inactive)
same,z-score,[10]; [21],-1.01
COC(=O)[C@H](Cc1ccccc1)NC(=O)[C@@H](N)CC(=O)O (H-Asp-Phe-OMe),red/green cell ratio (normalised),[1],1.23 (inactive)
same,normalised cell number,[1]; [14],1.01
same,normalised cell number,[1]; [15],1.24
same,outcome,[2],inactive
same,outcome,[3],inactive
same,outcome,[4],inactive
same,outcome,[11],inactive
same,outcome,[6],inactive
same,outcome,[7],inactive
same,fold change,[9]; [16],0.869 (inactive)
same,fold change,[9]; [17],2.93
same,cell count,[9]; [18],11000
same,cell count,[9]; [19],12600
NCCS(=O)(=O)O,red/green cell ratio (normalised),[1],0.92 (inactive) and 0.87 (inactive)
same,normalised cell number,[1]; [14],1.27 and 1.13
same,normalised cell number,[1]; [15],1.17 and 0.99
same,outcome,[2],inactive
same,outcome,[3],inactive
same,outcome,[4],inactive
same,outcome,[11],inactive
same,outcome,[12],inactive
same,outcome,[6],inactive
same,outcome,[7],inactive
same,outcome,[8],inactive
same,fold change,[9]; [16],0.992 (inactive) and 0.904 (inactive)
same,fold change,[9]; [17],1.43 and 3.02
same,cell count,[9]; [18],10100 and 12500
same,cell count,[9]; [19],10200 and 13800
same,outcome,[13],inactive
Cc1cc(C2CCCCC2)n(O)c(=O)c1,red/green cell ratio (normalised),[1],1.34 (inactive)
same,normalised cell number,[1]; [14],0.78
same,normalised cell number,[1]; [15],1.04
same,AC50,[2],2.35 µM (active)
same,AC50,[3],16.6 µM (active)
same,AC50,[11],3.32 µM (active)
same,AC50,[5],4.17 µM (active)
same,AC50,[12],2.35 µM (active)
same,AC50,[7],2.63 µM (active)
same,z-score,[10]; [20],0.334 (inactive) and 0.408 (inactive) and 0.404 (inactive)
same,z-score,[10]; [21],-0.762 and -0.715 and 0.148
OC[C@H]1O[C@@H](O[C@@H]2[C@@H](CO)O[C@](O)(CO)[C@H]2O)[C@H](O)[C@@H](O)[C@H]1O,red/green cell ratio (normalised),[1],1.2 (inactive)
same,normalised cell number,[1]; [14],1.03
same,normalised cell number,[1]; [15],1.23
same,outcome,[2],inactive
same,outcome,[3],inactive
same,outcome,[11],inactive
same,outcome,[5],inactive
same,outcome,[6],inactive
same,outcome,[7],inactive
same,outcome,[8],inactive
same,fold change,[9]; [16],0.922 (inactive)
same,fold change,[9]; [17],1.95
same,cell count,[9]; [18],11500
same,cell count,[9]; [19],12500
CCCCN(CCCC)CCC(O)c1cc2c(Cl)cc(Cl)cc2c2cc(C(F)(F)F)ccc12 (centres undefined),red/green cell ratio (normalised),[1],1.18 (inactive)
same,normalised cell number,[1]; [14],1.03
same,normalised cell number,[1]; [15],1.22
same,AC50,[2],26.3 µM (active)
same,outcome,[3],inactive
same,AC50,[11],20.9 µM (active)
same,AC50,[5],16.6 µM (active)
same,AC50,[12],23.5 µM (active)
same,AC50,[6],23.5 µM (active)
same,AC50,[7],16.6 µM (active)
same,IC50,[8],20.9 µM (active)
same,fold change,[9]; [16],0.972 (inactive)
same,fold change,[9]; [17],0.81
same,cell count,[9]; [18],8330
same,cell count,[9]; [19],8580
same,z-score,[10]; [20],-1.05 (inactive)
same,z-score,[10]; [21],-0.678
C/C=C(/C(=C/C)c1ccc(O)cc1)c1ccc(O)cc1,red/green cell ratio (normalised),[1],1.38 (inactive)
same,normalised cell number,[1]; [14],1.12
same,normalised cell number,[1]; [15],1.55
same,AC50,[2],23.5 µM (active)
same,outcome,[3],inactive
same,outcome,[4],inactive
same,outcome,[6],inactive
same,AC50,[7],20.9 µM (active)
same,IC50,[8],23.5 µM (active)
same,fold change,[9]; [16],0.888 (inactive) and 0.901 (inactive)
same,fold change,[9]; [17],1.32 and 1.91
same,cell count,[9]; [18],7250 and 10300
same,cell count,[9]; [19],8160 and 11500
same,z-score,[10]; [20],-1.21 (inactive)
same,z-score,[10]; [21],-1.14
Nc1nc(=S)c2[nH]cnc2[nH]1,red/green cell ratio (normalised),[1],1.29 (inactive)
same,normalised cell number,[1]; [14],0.83
same,normalised cell number,[1]; [15],1.07
same,AC50,[2],0.59 µM (active)
same,AC50,[4],0.833 µM (active)
same,AC50,[11],7.43 µM (active)
same,AC50,[5],2.35 µM (active)
same,AC50,[12],1.48 µM (active)
same,AC50,[7],1.05 µM (active)
same,IC50,[8],4.17 µM (active)
same,fold change,[9]; [16],1.16 (inactive)
same,fold change,[9]; [17],0.96
same,cell count,[9]; [18],1820
same,cell count,[9]; [19],1580
COCCCOc1cc(C[C@@H](C[C@H](N)[C@@H](O)C[C@H](C(=O)NCC(C)(C)C(N)=O)C(C)C)C(C)C)ccc1OC,red/green cell ratio (normalised),[1],0.98 (inactive)
same,normalised cell number,[1]; [14],0.98
same,normalised cell number,[1]; [15],0.96
same,outcome,[2],inactive
same,outcome,[3],inactive
same,outcome,[4],inactive
same,outcome,[12],inactive
same,outcome,[6],inactive
same,outcome,[7],inactive
same,outcome,[8],inactive
same,fold change,[9]; [16],0.948 (inactive)
same,fold change,[9]; [17],0.866
same,cell count,[9]; [18],8860
same,cell count,[9]; [19],9350
CNC[C@H](O)[C@@H](O)[C@H](O)[C@H](O)CO,red/green cell ratio (normalised),[1],0.7 (inactive)
same,normalised cell number,[1]; [14],1.19
same,normalised cell number,[1]; [15],0.84
same,outcome,[2],inactive
same,outcome,[3],inactive
same,outcome,[11],inactive
same,outcome,[5],inactive
same,outcome,[6],inactive
same,outcome,[7],inactive
same,outcome,[8],inactive
same,fold change,[9]; [16],0.909 (inactive)
same,fold change,[9]; [17],1.1
same,cell count,[9]; [18],9480
same,cell count,[9]; [19],10400
same,z-score,[10]; [20],0.108 (inactive) and -0.495 (inactive)
same,z-score,[10]; [21],-0.764 and -1.1
CN(C)CCc1c[nH]c2ccc(CS(=O)(=O)N3CCCC3)cc12,red/green cell ratio (normalised),[1],1.06 (inactive)
same,normalised cell number,[1]; [14],0.96
same,normalised cell number,[1]; [15],1.02
same,outcome,[2],inactive
same,outcome,[3],inactive
same,outcome,[4],inactive
same,outcome,[12],inactive
same,outcome,[6],inactive
same,outcome,[7],inactive
same,outcome,[8],inactive
same,fold change,[9]; [16],0.94 (inactive)
same,fold change,[9]; [17],1.05
same,cell count,[9]; [18],7180
same,cell count,[9]; [19],7640
same,z-score,[10]; [20],-0.0807 (inactive)
same,z-score,[10]; [21],-0.352
